High-throughput results from PubChem.
Rows were chosen to be rich in hits. Some 5.9% of all compounds tested hit in one or more screens of this group.
ATXN2 expr inh = Primary qHTS for Inhibitors of ATXN expression; HEK-293 ATXN2-luciferase reporter, luminescence, 24 h; Potency, µM (doses to about 57 µM), for the others: at the highest dose activity change, negative = inhibition, actives largely listed as inhibitors; 360,000 compounds, 0.72% hits; note: % is set by controls: 0 for no effect and ±100 for the full control effect; nearly all actives have a fitted effect of over 55% in size
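qHTS (up to 57 uM final) was run with 24 h compound exposure of reporter cells at 37 °C. Each well was multiplexed: SteadyGlo luminescence measured ATXN2-luciferase expression after a fluorogenic Gly-Phe-AFC viability readout (25 uM final).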
HepG2 viability = qHTS for Inhibitors of TGF-b: Cytotox Counterscreen; HepG2 CAGA-GFP viability, ATP luminescence, 18 h; Potency, µM (doses to about 46.1 µM), without a hit: at the highest dose activity change, negative = cytotoxicity, actives largely listed as cytotoxic; 410,000 compounds, 0.76% hits
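CellTiter-Glo luminescence gave cytotoxicity after 18 hours at 37 degrees C. The cells were HepG2 CAGA-GFP in 1% FBS DMEM, stimulated with 500 pg/mL TGF-beta after compound addition. %Activity was normalised to no-cell wells (complete cell-killing) and DMSO (no toxicity), and curves were fitted and classified.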
KB-V1 cytotox = qHTS assay for MDR1-selective chemotherapeutics: Primary screen using the drug-selected MDR subline cells KB-V1. KB-V1 MDR cells viability, CellTiter-Glo, 72 h. Potency, µM (top dose mostly 46.1 µM), hits mostly cytotoxic. 400,000 compounds, 3.4% hits. AID 1347076, 2019; note: % is set by controls: 0 for no effect and ±100 for the full control effect; nearly all actives have a fitted effect of over 60% in size
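Luminescent ATP read-out (CellTiter-Glo, 10 min) measures survival of drug-selected KB-V1 MDR cells after 72 h, 37 degrees C compound exposure. Medium: phenol-red-free DMEM, 10% FBS. Values from fitted concentration-response curves.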
TGFb SMAD3 inh = qHTS for Inhibitors of TGF-b; HepG2 CAGA-GFP TGF-b/SMAD3 reporter, GFP fluorescence, 18 h; TGF-beta stimulated, 500 pg/mL final; Potency, µM (highest dose often 46.1 µM), without a hit: at the highest dose activity, negative = inhibition, most hits filed as inhibitors; 410,000 compounds, 1.2% hits; AID 588855, 2011; note: % is set by controls: 0 for no effect and ±100 for the full control effect; nearly all actives have a fitted effect of over 65% in size
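Read-out: total well GFP (ex488/em500-530) summed from mean per-cell fluorescence. Cells: HEPG2 CAGA-GFP, 1% FBS DMEM, 18 h at 37 degrees C with 500 pg/mL final TGF-beta. Unstimulated wells served as the full-inhibition control; stimulated DMSO wells = 0%.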
KB-3-1 tox = qHTS assay for MDR1-selective chemotherapeutics: Primary screen using the parental adenocarcinoma cell KB-3-1; KB-3-1 viability, CellTiter-Glo ATP luminescence, 72 h; Potency, µM (highest dose often 46.1 µM), usual class: cytotoxic; 400,000 compounds, 1.4% hits; note: % is set by controls: 0 for no effect and ±100 for the full control effect; nearly all actives have a fitted effect of over 60% in size
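Cells are dispensed, compounds pinned in, plates held at 37 °C for 72 h, then CellTiter-Glo is added and luminescence read after 10 minutes. Cell line: parental KB-3-1 in phenol-red-free DMEM, 10% FBS.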
ATXN viability = Viability Counterscreen for Primary qHTS for Inhibitors of ATXN expression; S2 cells (HEK-293 line with an ATXN2-luciferase reporter) viability, CellTiter-Fluor protease fluorescence, 24 h; Potency, µM (doses to about 56.7 µM), actives largely listed as cytotoxic; 400,000 compounds, 0.49% hits; AID 651635, 2014; note: nearly all actives have a fitted effect of over 40% in size
Active calls of the source: *; i = inactive; ? = inconclusive; nt = no result shown; ! = repeats disagree. Calls come from the whole dose curve; as a rule, active = well fitted curve in the direction sought with a large enough effect; inconclusive = small, poorly fitted or top-dose-only effect, or another doubt; inactive = no such curve, though single readings can be large; an effect the other way counts as inactive or inconclusive. Potency is the fitted concentration of half-maximal effect.

SMILES | ATXN2 expr inh | HepG2 viability | KB-V1 cytotox | TGFb SMAD3 inh | KB-3-1 tox | ATXN viability
COc1ccc2c(Sc3ccccc3)c(C(=O)N3CCC(C)CC3)[nH]c2c1 | ? | -115% | i | 14µM* | i | nt
COc1ccc(OC)c(N(CC(=O)N2CCC(C)CC2)S(=O)(=O)c2ccc(OC)c(OC)c2)c1 | -4% | -9% | i | 0% | i | i
CCN1C(=O)CS/C1=N\S(=O)(=O)c1ccc(Cl)cc1 | -16% | 16% | i | 34% | i | i
COCCN1Cc2cccc(C(=O)Nc3ccc(-c4nc5ccccc5[nH]4)cc3)c2C1=O | -6% | -1% | i | 0% | i | i
N#C/C(=C(/O)c1ccc([N+](=O)[O-])s1)c1nc2ccccc2[nH]1 | ? | -35% | i | -31% | ? | i
Cc1ccccc1OCC(=O)N/N=C/c1cn(C)c2ccccc12 | -10% | -17% | i | -7% | i | ?
CCOC(=O)N(C)c1c(CC)nc2c(OCc3ccccc3OC)cccn12 | ? | -4% | ? | ? | i | i
C=C1CC2(CC(c3ccccc3)OC(c3ccccc3)C2)OC1=O (stereo not drawn) | ? | 11µM* | ? | ? | ? | nt
Cc1cc2cc(CN(Cc3ccco3)C(=S)NCC3CCCO3)c(=O)[nH]c2cc1C (stereo not drawn) | -6% | -8% | 9.2µM* | -25% | i | i
COc1ccc(C(C(=O)NC(C)(C)C)N(Cc2ccc(C)cc2)C(=O)CCC(=O)Nc2cc(C)on2)cc1 (stereo not drawn) | nt | 5% | i | -12% | ? | i
O=C(CN1CCCCC1)Nc1ccc(NC(=O)c2ccccc2Cl)cc1Cl | -3% | -29% | 4.6µM* | -7% | 23µM* | i
CCCCNC(=S)NNC(=O)c1csc(C(C)C)c1 | 48% | -47% | 23µM* | 5% | i | i
Cc1cc2nc(N3C(=O)CNC3=S)sc2cc1C | ? | -36% | 16µM* | ? | ? | ?
NC(=O)C1CCN(C2=C(NS(=O)(=O)c3ccc(Cl)cc3)C(=O)c3ccccc3C2=O)CC1 | nt | -110% | i | 11µM* | i | ?
COc1ccc(-c2nnc(Sc3nc4ccccc4o3)c3ccccc23)cc1 | -3% | 13µM* | ? | 13µM* | i | i
CC(=O)c1cccc(NC(=O)C2Cc3c(-c4ccco4)ccnc3O2)c1 (stereo not drawn) | ? | -7% | 4.6µM* | 0% | ? | i
CC1CCc2nc(NC(=O)c3ccc(S(=O)(=O)N4CCCc5ccccc54)cc3)sc2C1 (stereo not drawn) | -17% | -28% | ? | -20% | i | i
COc1ccc(CN(CCCN2CCOCC2)C(=O)Nc2ccccc2)cc1OC | 4% | -16% | 7.3µM* | 6% | i | i
CCCC[n+]1ccn(C2=C([O-])c3ccccc3C(=O)/C2=N\S(=O)(=O)c2ccc(Cl)cc2)c1 | ? | 11µM* | i | 10µM* | ? | ?
O=C(Nc1cccc(Cl)c1)Nc1nnc(CC2=CCCCC2)s1 | -22% | -15% | i | -19% | 23µM* | i
COc1ccc2c(c1)C(C)(Cc1ccc(C(=O)c3ccccc3)cc1)C(=O)N2 (stereo not drawn) | ? | -19% | i | -12% | i | ?
CC(/C=N/NC(=O)c1cc(-c2ccccc2)nc2ccccc12)=C\c1ccco1 | 8% | -32% | 7.3µM* | ? | 4.1µM* | i
CCOC(=O)c1c(NC(C)=O)c2c3c(sc2n1Cc1nc(-c2ccccc2OCC)oc1C)CCCC3 | nt | 9% | nt | nt | nt | nt
CCOCCCNC(=O)c1cc2c(-c3ccc(Cl)cc3)nn(C)c2s1 | ? | 3% | i | -14% | i | ?
Cc1ccc(S(=O)(=O)N2CCCc3cc(NS(=O)(=O)c4ccc(F)cc4)ccc32)cc1 | ? | -34% | i | ? | i | nt
